{"source": "PubChem BioAssay (NCATS)", "note": "A number with no mark means an inactive call. Calls of active or inactive are those of the source. Calls follow the shape of the dose curve; as a rule, active = well fitted activation curve with a large enough effect; inconclusive = small, poorly fitted or top-dose-only effect; inactive = flat fitted curve, though single readings scatter."}
{"assay": "Cellular Toxicity (caspase-3) SHSY5Y (AID 657)", "conditions": "SH-SY5Y caspase-3 activation, DMSO zero, 10 µM staurosporine = 100%; series mostly up to 91.7 µM; caspase-3 activation: at the top concentration", "source_text": "NIH Chemical Genomics Center [NCGC]\nNIH Molecular Libraries Screening Centers Network [MLSCN]\nNational Institutes of Environmental Health Sciences [NIEHS]\nNational Toxicology Program [NTP]\nWe have developed a 1536-well cell-based assay for quantitative high throughput screening (qHTS) against a number of cell lines to determine in vitro caspase 3/7 activity of small molecules. This particular assay uses the SH-SY5Y cell line which is derived from human neuroblastoma.\nNCGC Assay Protocol Summary:\nThe Caspase-Glo 3/7 assay (Promega) is a homogeneous method to measure caspase-3 and caspase-7 activities in cultured cells. The quantitation of caspase 3/7 activity is based on the cleavage of a peptide-aminoluciferin substrate. After caspase cleaves the substrate the free aminoluciferin is liberated and serves as the substrate of luciferase, which generates the light. The luminescent signal is proportional to the amount of caspase 3/7 activity present.\nUsing the Caspase-Glo 3/7 assay, the amount of caspase 3/7 activity was measured in the SH-SY5Y cell line with complete culture medium following compound treatment for 16 hours. The assay was performed in opaque white 1536-well plates. In the screen, staurosporine and doxorubicin were used as positive controls. Library compounds were measured for their ability to cause the activation of caspase 3/7 in the cell line, as reflected by an increase in luminescence signal, in a concentration-dependent manner. Data were normalized to the controls for basal activity (DMSO only) and 100% stimulation (10 uM staurosporine). AC50 values were determined from concentration-response data modeled with the standard Hill equation.\nqHTS protocol for caspase 3/7 assay in SH-SY5Y cells\n[Step] [Parameter] [Value] [Description]\n1. Reagent; 5 uL; 1500 SH-SY5Y cells/well\n2. Time; 5 hr; 37 °C incubation\n4. Controls; 23 nL; doxorubicin 7 pM to 100 uM & staurosporine 1.4 pM to 20 uM\n5. Time; 16 hr; 37 °C incubation\n6. Reagent; 5 uL; Caspase-Glo 3/7 reagent\n7. Time; 1 hr; Room Temperature\n8. Detection; Luminescence; Viewlux plate reader\nKeywords: caspase 3/7, apoptosis, SH-SY5Y cell line, luminescence, NTPHTS, NTPHTS_NCGC, NIEHS, EPA, DSSTox, MLSMR, MLSCN, NIH Roadmap, qHTS, NCGC", "units": {"caspase-3 activation": "%"}}
{"smiles": "CC1(C)S[C@@H]2[C@H](NC(=O)[C@H](N)c3ccccc3)C(=O)N2[C@H]1C(=O)O", "caspase-3 activation": 0.688}
{"smiles": "O=C(O)/C=C\\C(=O)O", "caspase-3 activation": -0.0779}
{"smiles": "COc1cc(/C=C/C(=O)CC(=O)/C=C/c2ccc(O)c(OC)c2)ccc1O", "caspase-3 activation": 0.00772}
{"smiles": "NCCO", "caspase-3 activation": -1.61}
{"smiles": "CC(C)NCC(O)COc1cccc2ccccc12", "note": "(configuration not stated)", "caspase-3 activation": 5.47}
{"smiles": "c1ccc2sc(SSc3nc4ccccc4s3)nc2c1", "caspase-3 activation": 2.98}
{"smiles": "Nc1nc2ccc([N+](=O)[O-])cc2s1", "caspase-3 activation": 3.07}
{"smiles": "Nc1ccc([N+](=O)[O-])cc1O", "caspase-3 activation": 0.155}
{"smiles": "CCCOC(=O)c1ccc(O)cc1", "outcome": "inactive"}
{"smiles": "c1cnc2c(c1)ccc1cccnc12", "caspase-3 activation": 28.5}
{"smiles": "CCCCCCCCCCCCCCCCCC(=O)O", "caspase-3 activation": -1.16}
{"smiles": "CN(C)c1ccc(N=NS(=O)(=O)O)cc1", "caspase-3 activation": -5.51}
{"smiles": "COc1cc(CNC(=O)CCCC/C=C/C(C)C)ccc1O", "caspase-3 activation": 3.16}
{"smiles": "Nc1ccc(O)c([N+](=O)[O-])c1", "caspase-3 activation": 2.85}
{"smiles": "S=c1[nH]c2ccccc2s1", "caspase-3 activation": 0.533}
{"smiles": "CN1CCC[C@H]1c1cccnc1", "caspase-3 activation": -1.71}
{"smiles": "CN(C)CCC(c1ccc(Cl)cc1)c1ccccn1", "note": "(configuration not stated)", "caspase-3 activation": 1.81}
{"smiles": "O=c1cc(-c2ccccc2)oc2ccccc12", "caspase-3 activation": -3.41}
{"smiles": "O=C1CN(/N=C/c2ccc([N+](=O)[O-])o2)C(=O)N1", "caspase-3 activation": 1.07}
{"smiles": "C#C[C@]1(O)CC[C@H]2[C@@H]3CCc4cc(O)ccc4[C@H]3CC[C@@]21C", "caspase-3 activation": 8.77}
{"smiles": "Nc1ccc(O)c(C(=O)O)c1", "caspase-3 activation": -6.5}
{"smiles": "O=C(O)c1cc(O)c(O)c(O)c1", "caspase-3 activation": -4.58}
